Screens: PubChem BioAssay, National Center for Advancing Translational Sciences (NCATS)
Hits are enriched below; roughly 15% of the tested compounds scored in any of these assays.
HCV inh: blocks hepatitis C virus. 340,000 compounds, 3.4% hits. AID 651820. Huh7.5.1 HCVcc-Cre infection, luciferase reporter, 44 h. Potency, µM (doses to about 41.8 µM), inactives show at the top dose activity change, negative = inhibition, most hits filed as inhibitors; note: potency is the fitted concentration of half-maximal effect; % is set by controls: 0 for no effect and ±100 for the full control effect
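After 44 h co-culture of compound, cells and HCVcc-Cre (~0.5 moi), substrate is added for 15 min at room temperature and luciferase measured over 15 sec. Cells were seeded at 1,000/well and pre-cultured 4 h.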
Sm TGR inh: inhibitors of Schistosoma mansoni thioredoxin glutathione reductase; Q962Y6; purified TGR, DTNB reduction, TNB absorbance 405 nm; Potency, µM (doses to about 114 µM), for the others: at the top dose activity change, negative = inhibition, hits mostly inhibitors; 360,000 compounds, 3% hits; note: potency is the fitted concentration of half-maximal effect; % is set by controls: 0 for no effect and ±100 for the full control effect; nearly all actives have a fitted effect of over 60% in size
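TGR 20 nM + NADPH 100 uM (dispensed conc.), cpd preinc 15 min RT; start with NADPH (500 uM addition) then DTNB (15 mM addition). Kinetic TNB absorbance, 405 nm filter. Four-parameter Hill fit across titration.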
SARS PLP yeast: inhibitors of SARS-CoV papain-like protease in yeast; S. cerevisiae expressing SARS-CoV PLpro, growth rescue; Potency, µM (doses to about 32.9 µM), for the others: top-dose activity, positive = growth rescue, hits mostly activators; 330,000 compounds, 0.19% hits; AID 485353; calls by dose curve; note: potency is the fitted concentration of half-maximal effect; 0% is about no effect; nearly all actives have a fitted effect of over 55% in size
Pf growth 48h: P. falciparum growth inhibition at 48 hours (one generation). Potency, µM (doses to about 28.7 µM), for inactives: at the top dose activity change, negative = inhibition, most hits filed as inhibitors. AID 504832. P. falciparum luciferase growth in erythrocytes, 48 h. 310,000 compounds, 5.9% hits; note: potency is the fitted concentration of half-maximal effect; % is set by controls: 0 for no effect and ±100 for the full control effect
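A one-generation exposure of luciferase-tagged malaria parasites in RPMI 1640/Albumax erythrocyte culture, 37 C and 5% CO2. Inhibition is inferred from decreased luminescence after adding detection reagent.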
HCMV inh: inhibitors of human cytomegalovirus. HFF cells, HCMV-luciferase reporter, 72 h; hits give low values. 410,000 compounds, 4.5% hits. activity change, negative = inhibition, % at 57.5 µM; in the data active = activity change below about -60%; inconclusive = no clear call, values can overlap the other calls; inactive = above about -39%; note: % is set by controls: 0 for no effect and ±100 for the full control effect
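Inhibition of viral replication was scored as loss of reporter luminescence in HFFs infected with HCMV-luciferase (MOI 1 PFU/cell) for 72 h; compounds tested at 2 doses, normalized to buffer and Salinomycin controls.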
Pf growth 96h: inhibits malaria parasite growth, 96 h. P. falciparum luciferase reporter growth, 96 h. Potency, µM (doses to about 28.7 µM), for the others: at the top dose activity change, negative = inhibition, usual class: inhibitors. 320,000 compounds, 6.9% hits. AID 504834; note: potency is the fitted concentration of half-maximal effect; % is set by controls: 0 for no effect and ±100 for the full control effect
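Compounds incubated with erythrocytes infected by luciferase-expressing P. falciparum (2% hematocrit, 0.05% parasitemia final) for 96 hours, 37 C in 5% CO2. Growth inhibition scored as decreased luciferase luminescence.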
An asterisk follows results filed as active; [ ] = dose if it differs, or a comment. Unless noted, calls come from the whole dose curve; as a rule, active = well fitted curve in the direction sought with a large enough effect; inconclusive = small, poorly fitted or top-dose-only effect, or another doubt; inactive = no such curve, though single readings can be large; an effect the other way counts as inactive or inconclusive.

Results for COc1ccccc1-c1nc(SCC(=O)Nc2ccc(C)c(C)c2)n[nH]1 ?
Sm TGR inh: -1%; HCMV inh: 22

What do the screens show for `OCCNc1nc(NCc2ccccc2)c2ccccc2n1`?
HCV inh: -26%; Sm TGR inh: 0%; SARS PLP yeast: -7%; Pf growth 48h: inconclusive; HCMV inh: inconclusive; Pf growth 96h: 12µM*

How did CCOC(=O)c1c(C)n(CC(O)CN(C)C)c2cc(Br)c(OC)cc12 (centres undefined) do in these assays?
HCV inh: inconclusive; Sm TGR inh: 0%; SARS PLP yeast: -1%; Pf growth 48h: inconclusive; HCMV inh: 3; Pf growth 96h: inconclusive

What do the screens show for `N#Cc1nc(-c2ccco2)oc1N1CCCC1`?
HCV inh: inconclusive; Sm TGR inh: 5%; SARS PLP yeast: -1%; Pf growth 48h: 9%; HCMV inh: -25

What do the screens show for `CC1(C(=O)NCc2ccccc2)CCC(=O)N1C1CCN(Cc2ccccc2)CC1` (centres undefined)?
HCMV inh: 3

What do the screens show for `NS(=O)(=O)c1ccc(Nc2nc(-c3ccc(O)cc3O)cs2)cc1`?
HCV inh: -22%; Sm TGR inh: 4%; SARS PLP yeast: 8%; HCMV inh: -91*; Pf growth 96h: 30%

How did COc1cccc(C(=O)C2CCCN(C3CCOCC3)C2)c1 (centres undefined) do in these assays?
HCV inh: 2%; Sm TGR inh: 68%; SARS PLP yeast: 0%; Pf growth 48h: -2%; HCMV inh: 1; Pf growth 96h: 2.3µM*

What do the screens show for `CC(C)CCOP(=O)(c1ccc(N(C)C)cc1)C(Nc1ccccc1)c1ccc(N(C)C)cc1` (centres undefined)?
HCV inh: -18%; Sm TGR inh: 0%; SARS PLP yeast: 0%; Pf growth 48h: inconclusive; HCMV inh: -21; Pf growth 96h: inconclusive

How did Cc1cc([N+](=O)[O-])ccc1NC(=O)c1csc(C)c1C do in these assays?
HCV inh: -24%; Sm TGR inh: -14%; SARS PLP yeast: inconclusive; Pf growth 48h: 145%; HCMV inh: 65; Pf growth 96h: -5%

What do the screens show for `CCOC(=O)c1c(CN(C)C)n(-c2ccccc2)c2cc(Br)c(OC)cc12`?
HCV inh: 7.9µM*; Sm TGR inh: -7%; SARS PLP yeast: 1%; Pf growth 48h: inconclusive; HCMV inh: -30; Pf growth 96h: 14%

How did CC1Cc2nc(SCC(=O)Nc3ccc4c(c3)OCO4)n(Cc3ccccc3)c(=O)c2S1 (centres undefined) do in these assays?
HCV inh: -26%; Sm TGR inh: 1%; SARS PLP yeast: 14%; Pf growth 48h: 2.3µM*; HCMV inh: 56; Pf growth 96h: -5%

What do the screens show for `O=C(CN(Cc1ccc(Cl)cc1)C(=O)CNS(=O)(=O)c1ccccc1)NCC1CCCO1` (centres undefined)?
HCV inh: -3%; Sm TGR inh: 0%; SARS PLP yeast: 12%; Pf growth 48h: -22%; HCMV inh: -14; Pf growth 96h: -4%

Results for C/C(=N\NS(=O)(=O)c1ccc([N+](=O)[O-])cc1)c1c[nH]c2ccccc12 ?
HCV inh: 6%; Sm TGR inh: -35%; SARS PLP yeast: -3%; Pf growth 48h: 81%; HCMV inh: 44; Pf growth 96h: inconclusive

What do the screens show for `Cc1ccc(NC(=O)C[n+]2cc(-c3ccc(C)cc3)n3c2CCC3)cc1`?
HCV inh: inconclusive; Sm TGR inh: -2%; SARS PLP yeast: -1%; Pf growth 48h: 6.6µM*; HCMV inh: -8; Pf growth 96h: 1.9µM*

Results for CC(NC(=O)Nc1ccc(O)cc1)(C(F)(F)F)C(F)(F)F ?
HCV inh: 4%; Sm TGR inh: -34%; SARS PLP yeast: -7%; Pf growth 48h: inconclusive; HCMV inh: -3; Pf growth 96h: inconclusive

What do the screens show for `CCN(Cc1ccncc1)C(=O)c1cc(COc2c(F)cccc2F)on1`?
HCV inh: -4%; Sm TGR inh: -4%; SARS PLP yeast: 0%; Pf growth 48h: 5%; HCMV inh: -38; Pf growth 96h: 10µM*

Results for COc1ccccc1C(CNC(=O)c1ccco1)N1CCCC1 (centres undefined) ?
HCV inh: 14%; Sm TGR inh: -18%; SARS PLP yeast: -2%; Pf growth 48h: -8%; HCMV inh: 0; Pf growth 96h: 20%

How did CC(C)(C)c1ccc(S(=O)(=O)N2CCC(CO)(CC3CCCCO3)CC2)cc1 (centres undefined) do in these assays?
HCV inh: -13%; Sm TGR inh: 17%; SARS PLP yeast: -1%; Pf growth 48h: 2.3µM*; HCMV inh: -18; Pf growth 96h: inconclusive

Results for Cc1cc(C)n(CCCN2CCC(C(=O)Nc3cccc(-c4cccc(F)c4)c3)CC2)n1 ?
HCV inh: inconclusive; Sm TGR inh: 1%; SARS PLP yeast: -3%; Pf growth 48h: inconclusive; HCMV inh: -100*; Pf growth 96h: 0%

What do the screens show for `CCCCN1C(=O)C2(NNc3ccccc3O2)c2ccccc21` (centres undefined)?
HCV inh: inconclusive; Sm TGR inh: -26%; SARS PLP yeast: -30%; Pf growth 48h: 10µM*; HCMV inh: 46

What do the screens show for `CC(=O)n1cc([C@@H]2C=C(C(=O)N3CCN(Cc4ccc5c(c4)OCO5)CC3)O[C@H](OCCCCO)C2)c2ccccc21`?
HCV inh: inconclusive; Sm TGR inh: -6%; SARS PLP yeast: 1%; Pf growth 48h: inconclusive; HCMV inh: -35; Pf growth 96h: 12µM*

Results for CCCCc1nc(SCC(=O)N2CCCCC2)c2c(=O)n(C)c(=O)n(C)c2n1 ?
HCV inh: inconclusive; Sm TGR inh: 0%; SARS PLP yeast: 6%; Pf growth 48h: inconclusive; HCMV inh: -25; Pf growth 96h: inconclusive

Results for CCOC(=O)C1CCN(c2ncnc3c2nnn3C)CC1 ?
Sm TGR inh: 2%; HCMV inh: 6

How did O=C(CSc1ccc(-c2ccco2)nn1)c1cccc([N+](=O)[O-])c1 do in these assays?
HCV inh: -25%; Sm TGR inh: inconclusive; SARS PLP yeast: 5%; Pf growth 48h: inconclusive; HCMV inh: -35; Pf growth 96h: 13µM*

How did CCS(=O)(=O)N1CCc2cc(C(=O)N3CCN(c4ccccc4)CC3)ccc21 do in these assays?
Sm TGR inh: 22%; HCMV inh: 19

What do the screens show for `COc1cc(/C=N/NC(=O)c2ccc(COc3cc(C)ccc3C(C)C)cc2)cc(OC)c1O`?
HCV inh: inconclusive; Sm TGR inh: -7%; SARS PLP yeast: -49%; Pf growth 48h: inconclusive; HCMV inh: -88*; Pf growth 96h: inconclusive

Results for CCc1cccc2c(=O)c(C(=O)N3CCOCC3)c[nH]c12 ?
HCV inh: 15%; Sm TGR inh: 0%; SARS PLP yeast: -1%; Pf growth 48h: 6%; HCMV inh: -35; Pf growth 96h: inconclusive

What do the screens show for `CC1(C)N(O)C2CCCCC2N1O` (centres undefined)?
HCV inh: 20%; Sm TGR inh: -28%; SARS PLP yeast: -8%; Pf growth 48h: 0.037µM*; HCMV inh: 38; Pf growth 96h: inconclusive
